TWEAK Fn14 block: blocks TWEAK-Fn14 interaction in a reporter cell assay; AID 1159606; inhibition, % at 10 µM; TWEAK-stimulated Fn14 reporter cells, luciferase luminescence, 8 h; hit rate 2% among 360,000; in the data active means inhibition above about 50%
LGR2 antag: inhibitors of bursicon-induced Drosophila LGR2 receptor cAMP signaling; HEK293 LGR2, CRE-luciferase, bursicon-stimulated, 4 h; inhibition, % at 9.99 µM; hit rate 0.35% among 380,000;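 active means drop in luminescence signal, shown as inhibition above about 50% in the replicate tests, limit read from the data, passing the limit was not always enough; inconclusive means probably only some replicates passing the limit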;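 further: agonist challenge used bursicon conditioned medium at about half maximal strength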
EWS-Fli block: blocks EWS/Fli oncoprotein-driven transcription. A673 NR0B1-luciferase reporter, viability-normalised. inhibition, % at 12.6 µM. hit rate 0.67% among 350,000. AID 651661;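 active means mean inhibition of at least 50% after viability correction, with every replicate also passing that limit; inconclusive means mean reaches 50% but only one of two replicates passes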;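 further: firefly luciferase signal divided by Alamar Blue viability fluorescence both relative to DMSO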
TROY signal inh: blocks TROY-dependent signaling in reporter cells; Q293 LMP1-TROYcd NF-kB luciferase reporter, 4 h; inhibition, % at 10 µM; hit rate 0.98% among 360,000;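 active means compounds whose plate-normalised and pattern-corrected inhibition of the luciferase reporter signal at the single screening dose is 50% or more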
PAX8 reporter: lowers PAX8-driven luciferase in RMG-I cells | RMG-I TPO-luciferase reporter, SteadyGlo, 24 h | inhibition, % at 12.6 µM | hit rate 1.2% among 360,000;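 active means mean replicate inhibition at least 60% with every replicate also reaching 60%; inconclusive means only one of the two criteria is met; inactive means mean below 60% and not all replicates reaching 60%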;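 further: luciferase light reporting Pax8 driven TPO promoter activity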
Hits are given with their value; 0 = inactive; ? = inconclusive; - = no result shown; ! = not active in a repeat. Compounds with a hit are over-represented: about 2.8% of the library has one in this group of screens.

SMILES | TWEAK Fn14 block | LGR2 antag | EWS-Fli block | TROY signal inh | PAX8 reporter
CC(C)COc1ccc(-c2nn(-c3ccccc3)cc2/C=C2/SC(=S)N(CC(=O)O)C2=O)cc1 | 0 | 0 | 0 | 88 | 0
CC(C)CC#Cc1cnc2c(c1)C(=O)N([C@H](C)CO)C[C@H](C)[C@H](CN(C)C(=O)CN1CCOCC1)O2 | - | 0 | 0 | - | -
O=C(CSc1nc(O)cc(=O)n1-c1ccccc1)Nc1nc2ccccc2s1 | 0 | 0 | 0 | 64 | 0
CC(=O)N1N=C(c2ccc(Cl)cc2)CC1c1ccc([N+](=O)[O-])cc1 (configuration not stated) | 80 | 0 | 0 | 0 | 0
Cc1ccc2[nH]c(=O)c(C3C(C#N)=C(N)Oc4c3ccc3cccnc43)cc2c1 (configuration not stated) | 0 | - | - | 0 | -
CCN(c1cccc(C)c1)S(=O)(=O)c1ccc2c(c1)CCN2C(C)=O | 93 | - | - | 0 | 0
COc1ccc(NS(=O)(=O)c2ccc3nc(COc4ccc5ccccc5c4)[nH]c3c2)cc1 | 0 | 0 | - | 0 | 0
COc1ccccc1C#Cc1ccc([C@H]2[C@H](C#N)N(C(=O)C3CCCCC3)[C@H]2CO)cc1 | - | 82.6 | 0 | - | -
Cc1ccc(-c2nc(-c3ccccc3)no2)cc1 | 62.0 | - | - | 0 | -
COCC(=O)Nc1ccc2c(c1)C(=O)N(C)[C@H]1CC[C@H](CC(=O)NCCc3ccccc3)O[C@H]1CO2 | - | 0 | 0 | - | 0
CC(C)NC(=O)Nc1ccc2c(c1)C(=O)N([C@@H](C)CO)C[C@@H](C)[C@H](CN(C)C(=O)Nc1ccc(C(F)(F)F)cc1)OCCCC[C@@H](C)O2 | - | 0 | 0 | - | 0
O=C(Nc1cccc(S(=O)(=O)Nc2ccccc2Cl)c1)c1ccc(Cl)nc1 | 63 | 0 | 0 | 0 | 0
CCc1ccc(-n2cc(-c3ccc(F)cc3)[n+]3c2SCCC3)cc1 | 0 | 0 | 0 | 0 | 0
Cc1cc(NCCNC2=CC(=O)CCC2)nc2ccccc12 | 73.5 | - | - | 0 | -
Cc1cc(C)n(CC(=O)N/N=C/c2cccs2)n1 | 105 | 0 | - | 0 | 0
Cc1ccc(S(=O)(=O)Nc2ccc3c(c2)C(=O)N([C@@H](C)CO)C[C@H](C)[C@@H](CN(C)C(=O)Nc2cccc4ccccc24)OCCCC[C@@H](C)O3)cc1 | - | 0 | 0 | - | 81
COc1ccc(N(CC(=O)NCC(C)C)S(=O)(=O)c2ccccc2)cc1 | 0 | 0 | 0 | 0 | 0
COc1cc(NC(=O)c2cc(-c3ccccc3)nc3c2cnn3C(C)C)cc(OC)c1OC | 55 | - | - | 0 | -
COC(=O)c1cc(OC)c(OC)cc1NC(=S)Nc1cccc(Cl)c1 | 0 | 0 | - | 0 | -
COc1cccc(-c2nc(-c3ccccc3)no2)c1 | 0 | - | - | 0 | 0
CSCC(CO)NS(=O)(=O)c1ccc(C)cc1 (configuration not stated) | 0 | 0 | 0 | 57 | 0
Cc1cccc(C(=O)Nc2ccc3c(c2)nc(C)n3C)c1 | 59 | 0 | 0 | 0 | 0
C[C@@H]1ON(C)[C@H]2C[C@H]3c4[nH]c5ccc(-c6ccc7c(c6)OCO7)cc5c4CCN3C[C@@H]12 | 85 | 0 | 0 | 0 | 0
CC1(C)CC(=O)C2=C(C1)c1c(ccc3ccccc13)NC2c1cc([N+](=O)[O-])cc([N+](=O)[O-])c1O (configuration not stated) | 0 | 0 | 0 | 53 | 0
N#C[C@@H]1[C@@H](c2ccc(-c3ccccc3)cc2)[C@@H](CO)N1C(=O)Cc1ccncc1 | - | 0 | 0 | - | 68.3
SMILES | TWEAK Fn14 block | LGR2 antag | EWS-Fli block | TROY signal inh | PAX8 reporter
CC(C)(C)S(=O)(=O)c1cnc2c(-c3ccsc3)cnn2c1N | 0 | 0 | 0 | 0 | 0
C[C@H]1CN([C@@H](C)CO)C(=O)c2cc(NC(=O)Nc3ccc(F)cc3)ccc2O[C@@H]1CN(C)C(=O)Nc1ccc(F)cc1 | - | 0 | 0 | - | -
CS(=O)(=O)c1ccc(-c2cccc(NC(=O)c3ccco3)c2)nn1 | 0 | 0 | 0 | 0 | 0
COc1cc(C2C3=C(COC3=O)Oc3cc4c(cc32)OCO4)cc(OC)c1OC(C)=O (configuration not stated) | 0 | 0 | 54.5 | 0 | 80.4
Cc1noc(C)c1S(=O)(=O)Nc1ccc2c(c1)CC(=O)N([C@@H](C)CO)C[C@H](C)[C@@H](CN(C)C(=O)Nc1ccc3c(c1)OCO3)O2 | - | 0 | 0 | - | 0
C#CCOCCOCCOCCNc1nc(N2CCN(C(=O)CCCCCCCCCCNC(=O)Cn3cc(C[C@@H](C)O)nn3)CC2)nc(N2CCN(C(=O)CCCCCCCCCCNC(=O)[C@@H]([C@H](C)CC)n3cc(CCCCCN)nn3)CC2)n1 | 0 | - | - | 68 | -
O=C(C[C@@H]1C[C@H]2c3cc(NC(=O)C4CCOCC4)ccc3O[C@H]2[C@H](CO)O1)NCc1ccc(Oc2ccccc2)cc1 | - | 0 | 0 | - | 89.9
C(=N\N1CCN(C2c3ccccc3-c3ccccc32)CC1)/c1ccccn1 | 0 | - | - | 0 | -
CO[C@H]1CN(C)C(=O)c2cc(NC(=O)NC(C)C)ccc2OC[C@@H](C)N(C)C[C@H]1C | - | 0 | 0 | - | -
Brc1ccc(C2=Nn3c(nnc3-c3n[nH]c4c3CCC4)SC2)cc1 | 60 | - | - | 0 | -
COc1ccc(-c2cnc(C(O)c3ccc(-c4ccccc4)cc3)[nH]2)cc1 (configuration not stated) | 0 | 0 | 0 | 0 | 0
Cc1noc(C)c1NC(=O)N(C)C[C@H]1Oc2ccc(NC(=O)Cc3cn(C)c4ccccc34)cc2C(=O)N([C@H](C)CO)C[C@H]1C | - | 0 | 0 | - | -
CCOC(=O)c1ccc(-c2ccc(/C=N/NC(=O)CN(c3ccccc3Cl)S(C)(=O)=O)o2)cc1 | 71 | 0 | 0 | 0 | 0
Cc1ccc(C(=O)NCC#N)cc1 | 0 | 0 | 0 | 0 | 0
COc1ccc(/C=N/Nc2cc(C)nc3ccc(OC)cc23)c(OC)c1 | 86 | 103 | 66 | 82 | 87
COc1ccc2cc3cc(C(=O)NCCN4CCN(c5ccccc5F)CC4)oc3nc2c1 | 67 | - | - | 60 | 0
C[C@@H]1CCCCO[C@@H](CN(C)C(=O)Nc2ccc(F)cc2)[C@H](C)CN([C@H](C)CO)C(=O)c2cc(NS(=O)(=O)c3ccc(Cl)cc3)ccc2O1 | - | 0 | 0 | - | 91
COc1cccc(CNc2ncc(C(=O)Nc3cc(OC)c(OC)c(OC)c3)c(C)n2)c1 | 0 | 0 | 52.3 | 0 | 0
C#CCOCCOCCOCCNc1nc(N2CCN(C(=O)CCCCCCCCCCNC(=O)[C@H](CCCCN)n3cc(C[C@@H](C)CC)nn3)CC2)nc(N2CCN(C(=O)CCCCCCCCCCNC(=O)[C@H](CCCN=C(N)N)n3cc(C[C@@H](C)CC)nn3)CC2)n1 | 60 | - | - | 0 | -
O=C(N/N=C/c1ccccc1)c1ccco1 | 0 | 0 | 0 | 0 | 0
COc1ccc(NC(=O)Nc2ccc3c(c2)C(=O)N([C@H](C)CO)C[C@H](C)[C@@H](CN(C)Cc2ccc(Cl)c(Cl)c2)OCCCC[C@@H](C)O3)cc1 | 0 | 0 | 0 | 0 | 74!
COc1ccc(CN2CCN(Cc3ccc4ccccc4c3)CC2)cc1OC | 0 | 0 | 0 | 0 | 0
C=CCN1C(=O)[C@@]2(O[C@@H](CCO)[C@H]([Si](C)(C)c3ccc(OC)cc3)[C@H]2C)c2cc(NC(C)=O)ccc21 | - | - | 0 | - | -
C[C@@H]1CN([C@H](C)CO)C(=O)CCCn2nncc2CO[C@H]1CN(C)C(=O)Nc1cccc(C(F)(F)F)c1 | - | 0 | 0 | - | 0
CO[C@@H]1CN(C)C(=O)c2cc(NS(=O)(=O)c3ccccc3Cl)ccc2OC[C@@H](C)NC[C@@H]1C | - | 0 | 0 | - | -
SMILES | TWEAK Fn14 block | LGR2 antag | EWS-Fli block | TROY signal inh | PAX8 reporter
C[C@@H]1CCCCO[C@H](CN(C)C(=O)NC2CCCCC2)[C@H](C)CN([C@H](C)CO)C(=O)c2cc(NS(=O)(=O)c3cn(C)cn3)ccc2O1 | - | 0 | 0 | - | 0
C[C@H]1CN([C@@H](C)CO)C(=O)c2cc(NC(=O)Cc3ccccc3)ccc2O[C@H]1CN(C)S(=O)(=O)c1ccccc1 | - | 0 | 0 | - | 0
C[C@@H]1CN([C@@H](C)CO)C(=O)c2cc(NS(=O)(=O)c3cn(C)cn3)ccc2O[C@@H]1CN(C)C(=O)Nc1ccc(F)cc1 | - | 0 | 0 | - | 0
CCCC(=O)N1CC2(CN(C)C2)c2c(n(C)c3cc(OC)ccc23)[C@@H]1CO | - | 0 | 0 | - | -
CCOC(=O)NNC(=O)CCn1c2c(c3ccccc31)CCCC2 | 59 | 0 | 0 | 0 | 0
CCc1ccc(/C=C/C(=O)c2c(C)cc(C)[nH]c2=O)cc1 | 79.5 | - | - | 0 | -
c1ccc(-c2nc(-c3nccc4ccccc34)oc2-c2ccccc2)cc1 | 73 | 60 | 0 | 60 | 0
COc1cccc(NC(=O)c2cnsn2)c1 | 0 | - | - | 0 | -

Source: PubChem (several laboratories)
